Here are results for 30 molecules from PubChem BioAssay AID687014 (The Scripps Research Institute Molecular Screening Center, 2013).

Values joined by “and” are separate entries in the source; they are usually repeats but may differ in a detail not shown here. Equal values may be shown once. Screen size: about 370,000 compounds; about 6,800 (1.8%) were called active. Many of the other results were omitted from the sample, so actives are more common in it than they were. A number with no mark means an inactive call.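 How the source made its calls: active means activation above a cutoff set at the mean of all screened compounds plus 3 SD (cut at about 10% in these data); inactive means the rest.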

In this assay the test system is Nuclear hormone receptor DAF-12 (Heterodera glycines), GAL4 fusion. In words: hgDAF-12 GAL4 fusion reporter activation – cell-based, luminescence, HEK293, UAS-luciferase, primary screen (AID 687014).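 Further: 0% = DMSO wells and 100% = sodium butyrate wells.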 Particulars: HEK293 GAL4-hgDAF12 UAS-luciferase reporter, agonist luminescence; at 6.8 µM; hits give high values; normalized to butyrate control. In general terms: A reporter such as luciferase makes a cellular process visible.
With `C/C(=N/NC(=O)c1ccc(Br)o1)c1ccc(C)o1`, the activation is 11.9% (active).
`CCC1([N+](=O)[O-])COC(c2ccc(C)cc2)OC1` (stereo not given): the activation is 1.83%.
As for `Cc1nn2c3cc(N4CCOCC4)ccc3nc2c2ccccc12`, the activation was 11.4% (active).
On to `COc1ccc(-c2cc(-c3nnc(SCc4ccc([N+](=O)[O-])cc4)n3N)[nH]n2)cc1`, for which the activation was 3.72%.
In the case of `Cc1ccc2nc(-c3ccccc3)c(CC3CCCCC3)n2c1`, the activation is 15.8% (active).
As to `C(=N\Nc1ccc2ccccc2n1)/c1ccc2c(c1)OCO2`, the activation was 11.2% (active).
In the case of `CCOC(=O)c1c(NC(=S)Nc2ccccc2)sc2c1CCN(C)C2` it was -0.1%; in that of `CS(=O)(=O)N1CCc2cc(C(=O)Nc3ccccc3)ccc21`, 2.16%.
As for `O=[N+]([O-])c1cc(C(F)(F)F)ccc1NN=C1CCCC1`, the activation was 0.04%.
As to `COCCNC(=O)c1ccc(-n2c(SCc3cccnc3)nc3ccccc3c2=O)cc1`, the activation is -1.1%.
With `COc1ccc(-c2onc(C)c2-c2ccc3c(c2)OCCO3)c(O)c1`, the activation was -2.49%.
With `Cn1c(SCc2c(F)cccc2Cl)nnc1-c1cnccn1`, the activation is 8.5%.
`COc1ccc2cc(CCl)c(Cl)nc2c1`: the activation is 5.31%.
To `CC(C)(C)C(=O)Nc1ccc(-c2cn3cccnc3n2)cc1` belongs 8.9%; to `Cc1occc1C(=O)Nc1cccc(Cn2cccn2)c1`, 0.48%; to `O=C(Nc1ccc(S(=O)(=O)N2CCCC2)cc1Cl)C1=COCCO1`, -1.4%.
As for `O=C(CSc1nc2ccccc2n1Cc1ccccc1)NNC(=S)Nc1ccccc1`, the activation was -0.74%.
In the case of `CCc1cc(C(=O)Nc2nnc(C3CC3)s2)sc1C`, the activation is 1.89%.
For `Cc1nc2cc(NC(=O)Nc3cccc(F)c3)ccc2n1C`, the activation was 14.2% (active).
On to `Nc1nonc1-n1nnc(C(=O)N/N=C/c2ccc(Cl)cc2)c1-c1ccc2c(c1)OCO2`, for which the activation was -0.85%.
As to `O=C(CSc1nnc(COc2ccccc2)n1Cc1ccco1)c1ccc2ccccc2c1`, the activation was -0.51%.
Consider `COc1ccc(C(=O)NCCSc2ccccc2C)cc1`, for which the activation is 12.8% (active).
In the case of `COc1cccc(Cn2cc(COC(=O)Nc3ccc(F)cc3)nn2)c1`, the activation is -2.67%.
As for `O=C(NCc1ccccc1)[C@H]1CCCN1C(=O)[C@H]1CCCN1C(=O)N1CCOCC1`, the activation was -0.79%.
For `CC(=O)c1sc(N)nc1C`, the activation is 1.06% and 4.44%.
Regarding `CNS(=O)(=O)c1ccc(NC(=O)Nc2ccc3c(c2)OCO3)cc1`, the activation is 18.5% (active).
In the case of `Cc1ccsc1C(=O)NCCc1ccco1`, the activation is 8.62%.
For `CCC(c1ccc(NC(=O)OC(C)(C)C)cc1)c1cc(OC)cc(OC)c1` (stereo not given), the activation was -1.91%.
Turning to `CCOC(=O)C1(Cc2ccccc2)CCN(Cc2cn(C(C)=O)c3ccccc23)CC1`, the activation was 1.22%.
Turning to `COC(=O)c1sc(NC(=O)c2ccc(OC)cc2OC)nc1C`, the activation is 19.3% (active).
